# In PubChem BioAssay (EPA / NIEHS):
# Several values for one entry are separate records, joined by “and”; a condition that tells them apart may be missing. Equal values may be shown once. More than one record can exist for a structure, and the calls need not agree. Activity calls are given as the source filed them. Rule for the calls: active = hit-call score of the fitted dose curve at least 0.9, where 1 is the maximum; inactive = score below 0.9.
# Read-out: Interleukin-1 alpha (IL1a), IL1A (gene 3552)
# Experiment: BSK_LPS_IL1a: BioMAP Diversity Plus: LPS Assay for Interleukin-1 alpha (IL1a) Biomarker Activity (AID 2283080)
# Conditions: primary human HUVEC with PBMC; actives raise or lower the signal
# Method: BSK_LPS is a cell-based, multiplexed-readout assay that uses umbilical vein endothelium and peripheral blood mononuclear cells, a human vascular primary cell co-culture, with measurements taken at 24 hours after chemical dosing in a 96-well plate.BSK_LPS_IL1a is an assay component measured in the BSK_LPS assay. It measures IL-a antibody related to regulation of gene expression using ELISA technology.Data from the assay component BSK_LPS_IL1a was analyzed into 1 assay endpoint. This assay endpoint, BSK_LPS_IL1a, was analyzed with bidirectional fitting relative to DMSO as the negative control and baseline of activity. Using a type of binding reporter, gain or loss-of-signal activity can be used to understand changes in the signaling as they relate to the gene IL1A. Furthermore, this assay endpoint can be referred to as a primary readout, because this assay has produced multiple assay endpoints where this one serves a signaling function. To generalize the intended target to other relatable targets, this assay endpoint is annotated to the cytokine intended target family, where the subfamily is interleukins.
# The levels of cell surface (or secreted, indicated by the prefix "s") biomarker endpoints were measured by ELISA. Overt cytotoxicity to cells in confluent adherent cultures (all systems other than the BT system) was assessed by measuring total protein levels using sulforhodamine B (SRB) staining in parallel cultures at the time of biomarker measurements, indicated as SRB endpoints. For proliferation assays for adherent cell types, individual cell types are cultured at sub-confluence and relative cell numbers quantified by SRB staining at time points optimized for each system (48 h: 3C and CASM3C systems; 72 h: BT and HDF3CGF systems; 96 h: SAg system). SRB was performed by staining cells with 0.1% SRB after fixation with 10% TCA and reading wells at 560 nm.Viability and proliferation of PBMC (T cells) was quantified by Alamar Blue reduction for the SAg and BT systems. For PBMC viability (referred to as PBMC Cytotoxicity within the assay endpoint names), cells were plated (75,000/well in a 96-well plate) and then chemical samples added for 1 h before addition of activators, SEB and TSST-1 (20 ng/mL final concentration each). Cells were incubated for 90 h. Then, Alamar Blue (20 uL/well) (Invitrogen, Cat DAL1100) was added for 6 h, and the plates were read with a fluorescence microplate reader at 546/580 nm (excitation/emission). For PBMC proliferation, cells were plated and activated as above but incubated for only 16 h prior to addition of Alamar Blue. Plates were read after 6 h.
SMILES,outcome,AC50
CCCCOCCOCCOC(=O)CCCCC(=O)OCCOCCOCCCC,inactive,–
CC(C)(C)C(=O)CC(=O)C(F)(F)C(F)(F)C(F)(F)F,inactive,–
C=CC/C=C/C/C=C/C/C=C/C,inactive,–
FC(F)(F)C(F)(F)C(F)(F)CI,inactive,–
O=S(=O)(OCCOC(F)(F)F)C(F)(F)F,inactive,–
C=C(C)C(=O)OCC(F)(F)C(F)(F)C(F)(F)F,inactive,–
Cc1ccc(S(=O)(=O)OCC(F)(F)C(F)(F)C(F)(F)C(F)(F)C(F)(F)C(F)F)cc1,inactive,–
FC(F)(F)C(F)(F)C(F)(F)C(F)(F)C(F)(F)C(F)(F)C(F)(F)C(F)(F)CCS,inactive,–
O=C(O)C=C(C(F)(F)F)C(F)(F)F,inactive,–
CCCCCCCOC(=O)c1ccccc1C(=O)OCCCCCCC,inactive,–
COC(=O)CCC(F)(F)C(F)(F)C(F)(F)C(F)(F)F,inactive,–
O=C(O)C(F)(OC(F)(F)C(F)(OC(F)(F)C(F)(OC(F)(F)C(F)(F)C(F)(F)F)C(F)(F)F)C(F)(F)F)C(F)(F)F (stereo not given),inactive,–
C=CC(=O)OCC(F)(F)C(F)(F)C(F)(F)C(F)(F)COC(=O)C=C,–,20.2 µM (active) and 21.2 µM (active)
CCO[Si](CCC(F)(F)C(F)(F)C(F)(F)C(F)(F)C(F)(F)C(F)(F)F)(OCC)OCC,inactive,–
OCCCC(F)(F)C(F)(F)C(F)(F)C(F)(F)C(F)(F)C(F)(F)C(F)(F)F,inactive,46 µM (active)
OCC(F)(F)C(F)(F)C(F)(F)F,inactive,–
CC(CCl)OP(=O)(OC(C)CCl)OC(C)CCl (stereo not given),inactive,–
CCCCC(CC)COP(=O)(O)OCC(CC)CCCC (stereo not given),inactive,–
CC(=O)Nc1ccc(N=Nc2cc(C)ccc2O)cc1,inactive,–

SMILES,outcome,AC50
FC(F)(F)C(F)(F)C(F)(F)C(F)(F)C(F)(F)C(F)(F)CC1CO1 (stereo not given),inactive,–
C=CC(=O)OCC(F)(F)C(F)(F)C(F)(F)C(F)(F)C(F)(F)C(F)(F)C(F)(F)F,inactive,–
CO[Si](OC)(c1ccccc1)c1ccccc1,inactive,–
O=C(O)C(F)(OC(F)(F)C(F)(OC(F)(F)C(F)(F)C(F)(F)F)C(F)(F)F)C(F)(F)F (stereo not given),inactive,–
CCCCCCCCCCCCCCCC[N+](C)(C)Cc1ccccc1,–,9.26 µM (active)
O=C(O)C(F)(F)C(F)(F)OC(F)(F)F,inactive,–
CCCCCCCCC(F)(F)C(F)(F)C(F)(F)C(F)(F)C(F)(F)C(F)(F)F,inactive,–
O=S(=O)(OCC(F)F)C(F)(F)F,inactive,–
C=C(C)C(=O)OCCC(F)(F)C(F)(F)C(F)(F)C(F)(F)C(F)(C(F)(F)F)C(F)(F)F,inactive,–
FC(F)(F)C(F)(F)CNCC(F)(F)C(F)(F)F,inactive,–
O=C(O)C(F)(F)C(F)(F)C(F)(F)C(F)(F)F,inactive,–
CCCCNc1ccccc1,inactive,–
O=C(O)C(F)(F)C(F)(F)C(F)(F)C(F)(F)C(F)(F)C(F)(F)C(F)(F)C(F)(F)C(F)(F)C(F)F,inactive,54.9 µM (active)
CCCCCCOC(=O)c1ccccc1O,inactive,–
FC(F)(I)C(F)(F)C(F)(F)C(F)(F)I,inactive,–
CCc1ccc(C(c2ccc(CC)cc2)C(Cl)Cl)cc1,–,20 µM (active)
O=C(O)C(F)(F)C(F)(F)C(F)(F)C(F)(F)C(F)(F)C(F)(F)C(F)(F)C(F)(F)Cl,inactive,–
CCN(CC)c1ccc2c(C)cc(=O)oc2c1,inactive,–
FC(F)(F)C(F)(F)C(F)(F)C(F)(F)C(F)(F)C(F)(F)C(F)(F)C(F)(F)F,inactive,–
